# Hits are enriched below; roughly 19% of the tested compounds scored in any of these assays.
# AMA1-RON2 inh: inhibitors of Plasmodium falciparum AMA1-RON2 interaction; AID 720542; actives 0.2% (n = 360,000); Potency, µM (highest dose often 58.2 µM), for inactives: at the highest dose activity change, negative = inhibition, usual class: inhibitors; AlphaScreen AMA1-biotinylated RON2 peptide binding;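 further: potency means the concentration at half of the fitted maximal effect; 0% = vehicle wells and -100% = peptide control; nearly all actives have a fitted effect of over 45% in size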
#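 AMA1 (3D7) with his tag at 25 nM final met compounds first, then biotinylated RON2 peptide at 25 nM; detection used donor plus acceptor beads, 10 µg/mL apiece, read by AlphaScreen after 30 min at room temperature.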
# SARS PLP yeast: SARS-CoV PLP inhibition in yeast. Potency, µM (titrated, usually from 32.9 µM), without a hit: at the highest dose activity, positive = growth rescue, most hits filed as activators. actives 0.19% (n = 330,000). S. cerevisiae expressing SARS-CoV PLpro, growth rescue; calls by dose curve; further: potency means the concentration at half of the fitted maximal effect; 0% is about no effect; nearly all actives have a fitted effect of over 55% in size
# Pf growth 48h: P. falciparum growth inhibition at 48 hours (one generation); P. falciparum luciferase growth in erythrocytes, 48 h; Potency, µM (highest dose often 28.7 µM), for inactives: at the highest dose activity change, negative = inhibition, usual class: inhibitors; actives 5.9% (n = 310,000); AID 504832; further: potency means the concentration at half of the fitted maximal effect; on the % scale 0 is the no-effect control and ±100 the full control effect
#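 Growth was read as firefly luciferase luminescence after a 48 h, 37 C, 5% CO2 exposure of compounds to reporter-bearing P. falciparum cultures (0.1% parasitemia, 2% hematocrit final) in Albumax-supplemented RPMI 1640.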
# CHX counter: counter-screen for Shiga toxin inhibitors: cycloheximide protein synthesis inhibition | cell reporter, cycloheximide protein synthesis inhibition counterscreen | max response, % | actives 12% (n = 300,000) | AID 2314; in the data active means max response mostly above about 13%, no sharp cut-off; inactive means mostly below about 14%; further: read at 38.3 µM for the half of the compounds with a filed dose; 0% is about no effect
# Pf growth 96h: inhibits malaria parasite growth, 96 h; P. falciparum luciferase reporter growth, 96 h; Potency, µM (series often up to 28.7 µM), without a hit: at the highest dose activity change, negative = inhibition, actives largely listed as inhibitors; actives 6.9% (n = 320,000); AID 504834; further: potency means the concentration at half of the fitted maximal effect; on the % scale 0 is the no-effect control and ±100 the full control effect
#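 Parasite growth measured via integrated firefly luciferase reporter in P. falciparum. Infected erythrocytes at 2% hematocrit, 0.05% parasitemia final were treated 96 hours at 37 C under 5% CO2, and luminescence was read.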
# Shiga inhibitor: inhibitors of Shiga toxin in Vero cells; Vero cells, Shiga toxin protein synthesis inhibition reporter; inhibition, % at 38.7 µM; actives 9.2% (n = 290,000); AID 2315; in the data active means inhibition mostly above about 28%, no sharp cut-off; inactive means mostly below about 43%; further: 0% is about no effect
# Starred values were filed as active, the others as inactive; i = inactive; ? = inconclusive; · = not tested or not shown. Unless noted, the call rests on the fitted dose curve; in most records, active means well fitted curve in the direction sought with a large enough effect; inconclusive means small, poorly fitted or top-dose-only effect, or another doubt; inactive means no such curve, though single readings can be large; an effect the other way counts as inactive or inconclusive.
SMILES,AMA1-RON2 inh,SARS PLP yeast,Pf growth 48h,CHX counter,Pf growth 96h,Shiga inhibitor
Cc1ccc2nc(Nc3ccc(C)c(C)c3)c3nncn3c2c1,-8%,0%,?,12,2%,28*
O=C(Nc1ccn(Cc2c(F)c(F)cc(F)c2F)n1)c1ccc(COc2ccccc2Cl)cc1,-4%,2%,?,3,0.23µM*,23
COc1ccc([C@@H]2CC=C(C(=O)O)[C@H](c3ccc(F)cc3)N2S(=O)(=O)c2ccccc2C)cc1,-8%,7%,?,·,?,·
Cc1nc(-c2nnc(-c3ccccc3)o2)c(C(F)(F)F)o1,38%,0%,55%,28*,12%,49*
O=C(NC(O)C(=O)c1cccs1)c1cccnc1 (centres undefined),-8%,-2%,0%,-2,?,-11
CC1(Oc2ccc3ccccc3c2)CCN(Cc2ccc(OC(F)(F)F)cc2)C1 (centres undefined),-13%,·,·,·,·,·
CC1CN(C(=O)CSc2nc(-c3ccc(F)cc3)cs2)CC(C)O1 (centres undefined),1%,6%,·,-2,?,-10
O=C(NC(=S)Nc1ccc2cn[nH]c2c1)c1ccccc1,4%,-2%,359%,41*,149%,79*
CN(C)c1ccc(C2CC(=O)C=C(Nc3ccccc3N)C2)cc1 (centres undefined),-15%,-1%,32%,40*,28%,68*
CC1(C)NC(=O)N(CC(=O)Nc2cc(S(=O)(=O)N3CCOCC3)ccc2N2CCOCC2)C1=O,·,-1%,19%,5,7.4µM*,-11
CC1(C)CC(c2nc(-c3ccccc3)cs2)CCS1 (centres undefined),11%,-17%,7%,16*,3%,-2
COc1ccc(N2CC(C(=O)N(C)CC(=O)Nc3ccc(Cl)c(C(F)(F)F)c3)CC2=O)c(OC)c1 (centres undefined),-2%,5%,?,·,13µM*,·
O=C(C1CCC(CNc2c(N3CCCCC3)c(=O)c2=O)CC1)N1CCc2ccccc2C1 (centres undefined),4%,-1%,9.3µM*,-3,-44%,-8
C/C(=N\NC(=O)CSc1nc2ccccc2o1)c1ccc(O)cc1,61%,-2%,37%,45*,248%,114*
S=C(NCCc1ccccc1)NC1CCC(NC(=S)NCCc2ccccc2)CC1 (centres undefined),-9%,1%,6%,8,?,-4
CC(C)c1cc(C(=O)NCCc2ccccc2)no1,21%,0%,i,47*,0%,72*
Cc1nc2cc(NC(=O)NC(C)(C)C)ccc2n1C,2%,0%,0%,18*,10%,34
Cc1c(C(=O)N2CCN(S(=O)(=O)c3ccccc3F)CC2)oc2c(Cl)cccc12,0%,-5%,10µM*,·,12µM*,·
Cc1ccc(NC(=O)COc2coc(CN3CCc4ccccc43)cc2=O)c(C)c1,-15%,-3%,?,·,-18%,·
N=C(N)SCc1nc2ccccc2c(=O)n1-c1ccccc1Cl,5%,-1%,21%,50*,?,81*
Cc1ccc(N(O)C(=O)NCCCCNC(=O)N(O)c2ccc(C)cc2)cc1,-14%,1%,?,36*,24%,52*
CCC1=[N+](CC(=O)c2ccc(Br)cc2)CCn2c(C)ccc21,-12%,7%,5.9µM*,15*,?,52*
CCC1CCCCN1S(=O)(=O)c1ccc(-n2cnnn2)c(C)c1 (centres undefined),0%,8%,2%,-3,-3%,-3
Clc1ccccc1Nc1nc(NCC2CC2)nc2ccsc12,-2%,·,·,·,·,·
O=C(NNc1ccccc1)c1ccc(Cl)c(Cl)c1,1%,·,·,·,·,·
O=C(CSc1ccc2ccccc2c1)NCc1cccs1,4%,-6%,11%,32*,13%,15

# Screens: PubChem, National Center for Advancing Translational Sciences (NCATS)
